Inconclusive results are not listed. The source made the active and inactive calls. Unless noted, calls come from the whole dose curve; as a rule, active = well fitted curve in the direction sought with a large enough effect in the repeat runs; inconclusive = weak or mixed curves; inactive = no such curve, though single readings can be large; an effect the other way counts as inactive or inconclusive.

Test [1] can be described thus: qHTS assay to identify small molecule antagonists of the thyroid receptor (TR) signaling pathway (AID 743065). Note: nearly all actives have a fitted effect of over 55% in size. Note: potency is the fitted concentration of half-maximal effect. The procedure, abridged: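 GH3.TRE-Luc rat pituitary cells (two TREs driving luciferase) were dosed with compound, then stimulated with 1 nM T3 (final) for 23.5 h at 37 C. ONE-Glo luminescence was the read-out, with CellTiter-Fluor fluorescence as the cytotoxicity counter-screen.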
Background: In qHTS, concentration-response curves come from the screen itself.

The test system of test [2] is thyroid hormone receptor (rat, GH3 cells). The test can be described thus: qHTS assay to identify small molecule agonists of the thyroid receptor (TR) signaling pathway (AID 743066; calls by dose curve).
For test [3], the target named is Estrogen receptor (Homo sapiens) (UniProt P03372). Briefly: qHTS assay to identify small molecule antagonists of the estrogen receptor alpha (ER-alpha) signaling pathway (AID 743069; active = well fitted curve in the direction sought with a large enough effect in the signal ratio in the repeat runs, not every such curve was filed as active; the % refers to the signal ratio). The procedure, abridged: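 Reporter cells (ER-alpha-bla, HEK293 background) are conditioned overnight in stripped-serum medium (2% charcoal-stripped FBS). Compound and 17beta-estradiol exposure runs 18 hr at 37C, 5% CO2.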
Chain of Estrogen receptor (Homo sapiens) (P03372 whole entry, looked up): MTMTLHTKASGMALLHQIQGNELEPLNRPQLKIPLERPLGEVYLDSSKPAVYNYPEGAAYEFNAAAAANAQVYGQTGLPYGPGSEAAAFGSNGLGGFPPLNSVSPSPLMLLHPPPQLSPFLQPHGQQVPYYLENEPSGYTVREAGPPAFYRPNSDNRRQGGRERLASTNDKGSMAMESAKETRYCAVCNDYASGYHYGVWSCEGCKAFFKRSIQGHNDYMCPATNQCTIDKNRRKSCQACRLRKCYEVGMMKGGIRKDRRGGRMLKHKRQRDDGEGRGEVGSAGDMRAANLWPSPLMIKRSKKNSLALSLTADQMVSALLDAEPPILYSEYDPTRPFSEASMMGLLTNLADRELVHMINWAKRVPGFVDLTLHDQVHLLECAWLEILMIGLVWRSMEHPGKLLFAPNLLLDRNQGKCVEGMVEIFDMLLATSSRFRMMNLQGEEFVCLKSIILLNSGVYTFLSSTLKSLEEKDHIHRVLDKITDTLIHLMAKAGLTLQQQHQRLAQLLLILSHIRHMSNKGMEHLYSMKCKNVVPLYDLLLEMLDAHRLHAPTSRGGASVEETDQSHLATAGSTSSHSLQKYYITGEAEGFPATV

Test [4] is described as follows: qHTS assay to identify small molecule antagonists of the estrogen receptor alpha (ER-alpha) signaling pathway - cell viability counter screen (AID 743074; calls by dose curve;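 note: HEK293 cells carrying ER-alpha-UAS-bla reporter stimulated with 17beta-estradiol; nearly all actives have a fitted effect of over 45% in size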).
In test [5] the target is Estrogen receptor (Homo sapiens) (UniProt P03372). Briefly: qHTS assay to identify small molecule agonists of the estrogen receptor alpha (ER-alpha) signaling pathway (AID 743075; calls by dose curve;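 note: HEK293 GripTite cells with ER-alpha and UAS-driven beta-lactamase reporter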).
Test [6] has the same target. The test can be described thus: qHTS assay to identify small molecule agonists of the estrogen receptor alpha (ER-alpha) signaling pathway using the BG1 cell line (AID 743079). Note: nearly all actives have a fitted effect of over 20% in size. Note: potency is the fitted concentration of half-maximal effect.
Test [7] in a line: qHTS assay to identify small molecule antagonists of the estrogen receptor alpha (ER-alpha) signaling pathway using the BG1 cell line - cell viability counter screen (AID 743081).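 Note: compound given together with 17beta-estradiol as the ER stimulus; series mostly up to about 70 µM; nearly all actives have a fitted effect of over 45% in size.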
For another test, the target named is Aromatase (Homo sapiens) (UniProt P11511). The test can be described thus: qHTS assay to identify aromatase inhibitors (AID 743083). Note: series mostly up to about 70 µM; nearly all actives have a fitted effect of over 55% in size.
Chain of Aromatase (Homo sapiens) (P11511 whole entry, looked up): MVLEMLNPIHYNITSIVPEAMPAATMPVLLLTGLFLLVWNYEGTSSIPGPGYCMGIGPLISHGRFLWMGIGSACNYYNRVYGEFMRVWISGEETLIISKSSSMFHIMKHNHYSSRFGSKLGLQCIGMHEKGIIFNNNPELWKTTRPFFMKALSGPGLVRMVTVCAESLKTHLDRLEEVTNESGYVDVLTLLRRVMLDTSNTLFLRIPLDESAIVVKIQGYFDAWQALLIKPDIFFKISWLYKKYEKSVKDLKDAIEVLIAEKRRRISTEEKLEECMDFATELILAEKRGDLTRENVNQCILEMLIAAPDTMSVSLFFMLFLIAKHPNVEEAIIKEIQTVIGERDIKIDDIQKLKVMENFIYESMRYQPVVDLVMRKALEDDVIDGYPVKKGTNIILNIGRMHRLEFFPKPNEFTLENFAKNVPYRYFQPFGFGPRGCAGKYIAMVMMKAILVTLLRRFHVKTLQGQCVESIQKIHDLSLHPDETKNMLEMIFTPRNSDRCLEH
Test [8] can be described thus: qHTS assay to identify aromatase inhibitors - cell viability counter screen (AID 743084).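 Note: cells stimulated with testosterone during compound exposure; nearly all actives have a fitted effect of over 55% in size.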
The nature of test [9]: qHTS assay to identify small molecule that activate the aryl hydrocarbon receptor (AhR) signaling pathway - cell viability counter screen (AID 743086).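 Note: HepG2 liver cells carrying the AhR DRE luciferase reporter; series mostly up to about 70 µM; nearly all actives have a fitted effect of over 45% in size.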 The procedure, abridged: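 HepG2-AhR-luc (HG2L7.5c1) cells, 4000/well, treated 24 h at 37 C with compound; viability measured as CellTiter-Fluor fluorescence after 30 min in the same wells as the luciferase read.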
The target of test [10] is Peroxisome proliferator-activated receptor gamma (Homo sapiens) (UniProt P37231). Briefly: qHTS assay to identify small molecule agonists of the peroxisome proliferator-activated receptor gamma (PPARg) signaling pathway (AID 743094; active = well fitted activation curve with a large enough effect in the signal ratio in the repeat runs, not every such curve was filed as active; the % refers to the signal ratio). The procedure, abridged:
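Quantitative HTS agonist mode: stable HEK293H line with UAS-beta-lactamase reporter under PPARg control, 17 h compound exposure at 37C, fluorescence after 1 h FRET substrate loading at room temperature.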

A short description of test [11]: qHTS assay to identify small molecule antagonists of the peroxisome proliferator-activated receptor gamma (PPARg) signaling pathway - cell viability counter screen (AID 743194). Note: nearly all actives have a fitted effect of over 55% in size. The gist of the method: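 Cytotoxicity counter screen in PPARg-bla HEK293H cells, same wells as reporter assay. Compounds plus 50 nM rosiglitazone (final) for 17 h at 37 C, then viability read by CellTiter-Glo luminescence.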

Test [12] in a line: qHTS assay for small molecule agonists of the antioxidant response element (ARE) signaling pathway (AID 743202; active = well fitted activation curve with a large enough effect in the signal ratio in the repeat runs, not every such curve was filed as active; the % refers to the signal ratio; note: potency is the fitted concentration of half-maximal effect). The gist of the method: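 Agonist mode reporter screen: HepG2 cells with ARE-controlled beta-lactamase are incubated with test compounds for 16 h at 37 C, and beta-lactamase activity is measured as fluorescence of cleaved B/G FRET substrate.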
Test [13] deals with Aryl hydrocarbon receptor (Homo sapiens) (UniProt P35869). The test can be described thus: qHTS assay to identify small molecule that activate the aryl hydrocarbon receptor (AhR) signaling pathway (AID 743085).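 For activation: HG2L7.5c1 human HepG2 liver cells with stably integrated DRE-driven firefly reporter; series mostly up to about 70 µM.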 Note: nearly all actives have a fitted effect of over 15% in size. Note: potency is the fitted concentration of half-maximal effect. The procedure, abridged:
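A multiplexed format paired cell viability (CellTiter-Fluor fluorescence) with AhR-dependent luciferase output (ONE-Glo luminescence) in the same wells of HepG2 DRE-luc cells after 24 h compound exposure at 37C.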

Test [14] concerns the target Peroxisome proliferator-activated receptor gamma (Homo sapiens) (UniProt P37231). The test can be described thus: qHTS assay to identify small molecule antagonists of the peroxisome proliferator-activated receptor gamma (PPARg) signaling pathway (AID 743191; calls by dose curve; note: series mostly up to about 63 µM; nearly all actives have a fitted effect of over 30% in size). The procedure, abridged:
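GeneBLAzer PPARg UAS-bla HEK293H cells, 5 h post-plating, exposed to compounds 17 h at 37C. LiveBLAzer B/G FRET substrate added for 1 h at room temperature; beta-lactamase reporter read by fluorescence intensity.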

The nature of test [15]: qHTS assay for small molecule agonists of the antioxidant response element (ARE) signaling pathway - cell viability counter screen (AID 743203; calls by dose curve; note: nearly all actives have a fitted effect of over 55% in size). The gist of the method: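 Seeded at 2,000 cells/well, ARE-bla HepG2 cells were incubated 5 hrs before compound addition. After 16 hrs of treatment at 37C with 5% CO2, CellTiter-Glo reagent was added and luminescence read 30 min later.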

Test [16] in a line: qHTS assay to identify small molecule antagonists of the estrogen receptor alpha (ER-alpha) signaling pathway using the BG1 cell line (AID 743080; calls by dose curve;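 note: BG1 cells stimulated with 17beta-estradiol alongside compound; series mostly up to about 70 µM; nearly all actives have a fitted effect of over 25% in size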). The gist of the method: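 Luminescence from a 4×ERE-luciferase reporter in BG1-Luc-4E2 cells served as read-out. Cells, pre-cultured 5 days in stripped-serum phenol-red-free medium, were exposed to compound with 17beta-estradiol co-stimulation for 21.5 h at 37 C.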

Test [17] in a line: qHTS assay for small molecule activators of the heat shock response signaling pathway - cell viability counter screen (AID 743209). Note: nearly all actives have a fitted effect of over 50% in size. The gist of the method:
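First, HSE-bla HeLa cells were seeded at 1500 cells/well and kept overnight at 37 C. Next, compounds were pinned in and incubated 5 h. After the FRET substrate step, CellTiter-Glo was added and luminescence read 30 min later.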

Test [18] is described as follows: qHTS assay for small molecule activators of the heat shock response signaling pathway (AID 743210; active = well fitted activation curve with a large enough effect in the signal ratio in the repeat runs, with a control signal flat, not every such curve was filed as active; the % refers to the signal ratio;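 note: HeLa cells with beta-lactamase reporter driven by heat shock elements; series mostly up to about 63 µM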). The procedure, abridged: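 Quantitative high-throughput format using an engineered HeLa line in which heat shock response elements drive beta-lactamase; after 5 h with compound, cells received a B/G FRET substrate and fluorescence was read.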

Chain of Aryl hydrocarbon receptor (Homo sapiens) (P35869 whole entry, looked up): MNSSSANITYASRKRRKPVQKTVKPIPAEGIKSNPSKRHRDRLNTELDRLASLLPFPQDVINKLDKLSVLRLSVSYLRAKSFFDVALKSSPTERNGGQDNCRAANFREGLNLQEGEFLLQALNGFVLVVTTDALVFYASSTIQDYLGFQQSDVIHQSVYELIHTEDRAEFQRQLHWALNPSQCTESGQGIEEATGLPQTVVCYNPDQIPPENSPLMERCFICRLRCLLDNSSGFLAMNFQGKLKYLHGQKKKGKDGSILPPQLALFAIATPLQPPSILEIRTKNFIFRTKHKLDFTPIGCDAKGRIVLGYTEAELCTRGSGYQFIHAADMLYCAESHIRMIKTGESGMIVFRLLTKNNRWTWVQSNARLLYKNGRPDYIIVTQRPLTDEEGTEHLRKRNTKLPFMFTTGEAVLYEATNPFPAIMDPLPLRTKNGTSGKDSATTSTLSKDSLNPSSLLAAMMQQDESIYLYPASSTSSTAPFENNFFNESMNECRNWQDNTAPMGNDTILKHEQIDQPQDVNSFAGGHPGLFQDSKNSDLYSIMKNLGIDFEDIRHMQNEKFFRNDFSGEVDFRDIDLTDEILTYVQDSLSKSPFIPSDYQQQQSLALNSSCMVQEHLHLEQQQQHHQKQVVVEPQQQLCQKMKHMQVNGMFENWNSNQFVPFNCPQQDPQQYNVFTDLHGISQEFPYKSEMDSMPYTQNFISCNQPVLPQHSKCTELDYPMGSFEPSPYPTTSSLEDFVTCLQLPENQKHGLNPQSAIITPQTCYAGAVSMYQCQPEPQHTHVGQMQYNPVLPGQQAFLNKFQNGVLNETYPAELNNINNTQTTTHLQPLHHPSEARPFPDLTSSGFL
Chain of Peroxisome proliferator-activated receptor gamma (Homo sapiens) (P37231 whole entry, looked up): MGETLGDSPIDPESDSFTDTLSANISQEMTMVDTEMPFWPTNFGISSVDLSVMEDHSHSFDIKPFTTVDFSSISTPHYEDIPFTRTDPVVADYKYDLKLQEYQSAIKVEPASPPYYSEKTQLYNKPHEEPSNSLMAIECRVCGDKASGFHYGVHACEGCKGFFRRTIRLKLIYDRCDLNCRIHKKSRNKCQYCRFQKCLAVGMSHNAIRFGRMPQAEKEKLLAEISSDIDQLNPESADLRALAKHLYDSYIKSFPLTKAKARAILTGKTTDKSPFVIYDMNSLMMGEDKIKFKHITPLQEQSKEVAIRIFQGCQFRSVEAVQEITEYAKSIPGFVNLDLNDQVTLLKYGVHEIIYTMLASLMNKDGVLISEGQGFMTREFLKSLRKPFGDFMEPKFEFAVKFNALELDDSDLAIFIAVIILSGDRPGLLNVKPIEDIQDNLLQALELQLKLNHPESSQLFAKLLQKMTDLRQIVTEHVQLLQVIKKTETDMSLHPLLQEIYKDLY

In the case of `COc1ccc(/C=C/c2cc(OC)cc(=O)o2)cc1`, the Potency result (in [1]; in test [3]; in [5]; in test [7]; in the test with Aromatase (Homo sapiens); in [8]) was “inactive” each time. The Potency result in test [9], in [10] and in test [11] was “inactive” throughout. In addition, the call in test [2] and in [4] was inactive. Further, the figures for the Potency in test [6] and in test [12] were 0.884 µM (active) and 0.443 µM (active), respectively.
As for `CC(C)Cc1nccs1`, the Potency result (in test [1]; in test [7]; with Aromatase (Homo sapiens); in [8]; in test [13]; in test [9]) was “inactive” throughout. The Potency result in [10], in test [14], in test [11], in test [12] and in test [15] was “inactive” each time. In addition, the compound was called inactive in [2] and in [4].
With `CCC(CC)C(=O)O`, the Potency entry (in test [1]; in [5]; in [6]; in test [16]; in test [7]; with Aromatase (Homo sapiens)) was “inactive” throughout. Further, the Potency entry in test [8], in test [13], in test [9], in test [10], in test [11] and in test [12] was “inactive” in each case. Moreover, in test [15], the Potency entry was “inactive”. In addition, the outcome in test [2], in test [4] and in [17] was inactive.
As for `CC[C@H](NC(C)C)[C@H](O)c1ccc(O)c2[nH]c(=O)ccc12`, the Potency result in test [1], in test [3], in test [5], in [6], in test [16] and in test [7] was “inactive” throughout. Moreover, the Potency result (with Aromatase (Homo sapiens); in test [13]; in test [9]; in test [14]; in [11]; in test [12]) was “inactive” throughout. Besides, in [15], the Potency entry was “inactive”. For the same compound, the compound was called inactive in [2], in test [4], in test [17] and in [18].
Turning to `O=C(O)c1c2ccccc2cc2ccccc12`, the Potency result in test [1], in [3], in [5], in [6], in [16] and in [7] was “inactive” each time. In addition, the Potency entry (with Aromatase (Homo sapiens); in [8]; in test [13]; in test [9]; in test [14]; in test [11]) was “inactive” throughout. Moreover, the Potency entry in test [12] and in [15] was “inactive” throughout. Also, the compound was classed as inactive in test [2], in test [17] and in test [18].
Turning to `CC(C)(Cc1c[nH]c2ccccc12)NCC(O)COc1ccccc1C#N` (stereo not given), the Potency was 23.7 µM (active) in test [1] and 29.8 µM (active) in test [13]. For the same compound, the compound was classed as inactive in test [4], in test [17] and in test [18]. In addition, the Potency entry (in test [7]; with Aromatase (Homo sapiens); in test [8]; in test [11]) was “inactive” in each case.
For `Cc1cc(C)n(CO)n1`, the Potency entry in test [1], in [3], in test [5], in test [6], in [16] and in [7] was “inactive” throughout. The Potency result (with Aromatase (Homo sapiens); in test [8]; in test [13]; in [9]; in [10]; in test [11]) was “inactive” each time. Besides, the Potency result in [12] and in test [15] was “inactive” each time. Also, the outcome in test [4] was inactive.
`CCC(C)CCCC(C)(C)O` (stereo not given): the Potency result (in test [1]; in test [7]; in the test with Aromatase (Homo sapiens); in test [8]; in test [13]; in [9]) was “inactive” each time. Also, the Potency entry in [10], in test [14], in test [11], in test [12] and in test [15] was “inactive” in each case. Further, the compound was classed as inactive in test [2], in test [4], in [17] and in test [18].
Consider `O=[N+]([O-])c1ccccc1CCO`, for which the Potency result (in test [1]; in test [7]; with Aromatase (Homo sapiens); in test [8]; in test [9]; in [10]) was “inactive” in each case. Moreover, the Potency entry in [14], in test [11] and in [15] was “inactive” each time. The compound was classed as inactive in test [2], in test [4], in [17] and in test [18].
Consider `Clc1nc2ccccc2nc1Cl`, for which the Potency entry (in [1]; in test [3]; in test [5]; in test [6]; in [7]; in the test with Aromatase (Homo sapiens)) was “inactive” throughout. In addition, the Potency result in test [8], in [13], in test [9], in [11] and in test [15] was “inactive” each time. Further, the outcome in test [2] and in [4] was inactive.
As for `O=c1c2ccccc2oc2ccccc12`, the Potency entry (in test [1]; in test [5]; in test [7]; in the test with Aromatase (Homo sapiens); in test [8]; in test [9]) was “inactive” in each case. Besides, the Potency result in test [11], in [12] and in [15] was “inactive” each time. Further, the result in test [2] was inactive. Further, the Potency in test [6] was 48.6 µM (active).
Take `[O-][n+]1ccc(Cl)cc1`: the Potency result in test [1], in test [7], in test [9], in test [11], in test [12] and in test [15] was “inactive” each time. Further, the compound was called inactive in test [2], in test [4] and in test [17].
Turning to `CC(C(=O)O)c1ccc(/C=C2\CCCCC2=O)cc1` (stereo not given), the Potency entry (in [1]; in test [7]; in the test with Aromatase (Homo sapiens); in test [8]; in test [9]; in test [14]) was “inactive” in each case. The Potency result in test [11] and in test [15] was “inactive” in each case. Besides, the compound was classed as inactive in test [2], in [4] and in test [17].
With `Oc1ccc(CCNCCCCCCNCCc2ccccc2)cc1O`, the Potency in [1] was 26.6 µM (active). The Potency result (in test [3]; in test [5]; in test [6]; in test [16]; in the test with Aromatase (Homo sapiens); in test [8]) was “inactive” throughout. Further, the Potency entry in test [13], in [9], in [11], in test [12] and in test [15] was “inactive” each time.
`FC(F)(Cl)C(F)(Cl)Cl`: the Potency result in test [1], in [3], in test [5], in test [6], in [16] and in test [7] was “inactive” in each case. In addition, the Potency entry (with Aromatase (Homo sapiens); in test [8]; in test [9]; in [10]; in test [14]; in test [12]) was “inactive” in each case. Also, the Potency entry in test [15] is “inactive”. In addition, the compound was called inactive in [2], in [17] and in test [18].
As for `CC(=O)Nc1ccn(C2COC(COC(=O)c3ccccc3)O2)c(=O)n1` (stereo not given), the Potency in [1] was 16.8 µM (active). Also, the result in [2], in test [17] and in test [18] was inactive. Moreover, the Potency result in test [7], in [8], in test [13], in [9], in [11] and in test [12] was “inactive” each time. Also, in [15], the Potency result is “inactive”.
Turning to `C[Si](C)(C)O[Si](C)(C)O[Si](C)(C)C`, the Potency entry (in test [1]; in [7]; in the test with Aromatase (Homo sapiens); in [8]; in test [13]; in test [9]) was “inactive” throughout. The Potency entry in [10], in test [14], in test [11] and in test [12] was “inactive” each time. Moreover, the result in [2], in test [4], in test [17] and in test [18] was inactive.

(Values after PubChem BioAssay (Tox21).)
